The results in this text go back to paper PMC6212790, “How bacterial xenogeneic silencer rok distinguishes foreign from self DNA in its resident genome”.

Whole data set: some 33,000 sequences, median “e-score” near -0.038, cut for the highest 2% near 0.33. This is one part of a sample in which the highest values are shown more often than they occur.

The assay concerns the target T1, GST-Rok-C97-191 (Bacillus subtilis subsp. subtilis str. …, UniProt O34857 97-191).
T1 sequence: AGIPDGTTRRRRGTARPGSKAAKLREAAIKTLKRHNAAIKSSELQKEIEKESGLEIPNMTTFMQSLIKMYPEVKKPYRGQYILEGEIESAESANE
The assay is described as follows: protein binding microarray; Rok is a gene silencer of Bacillus subtilis; high values mean tight binding. To be noted: protein: recombinant; tags: GST (pTH5325, pDEST15-Magic modified); dsDNA, one strand shown. The procedure, abridged: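 Every oligonucleotide joins a 25-mer constant primer to a 35-mer variable part drawn from a de Bruijn sequence of order 10, so each non-palindromic 8-mer appears at least 32 times and each palindromic 8-mer 16 times. The preference for every 8-mer is reported as a unitless, rank-based enrichment score (E-score). This score spans 0.5 for the most favored 8-mer to −0.5 for the most disfavored.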
Turning to ACTACGAC, the binding signal turned out to be 0.0766 E-score.
On to AATATACA, for which the binding signal stood at 0.394 E-score.
Consider ATACAAAT, for which the binding signal worked out at 0.337 E-score.
As for CATCTAAA, the binding signal was 0.111 E-score.
Take AATACTCG: the binding signal came out at 0.0344 E-score.
Regarding CTGAGTCA, the binding signal is -0.156 E-score.
Take AGCAATTC: the binding signal was 0.115 E-score.
In the case of TAGTAGGA, the binding signal worked out at 0.252 E-score.
Consider AGCTCTTA, for which the binding signal is 0.106 E-score.
Turning to CTAGAAAG, the binding signal is 0.113 E-score.
As to AGCTAATA, the binding signal stood at 0.366 E-score.
In the case of CTTATTTA, the binding signal is 0.184 E-score.
Next, CCTGTCAG: -0.131 E-score; GTTCTACA: 0.247 E-score.
CCTAATCC: the binding signal was 0.0562 E-score.
CATGGTGC: the binding signal is -0.16 E-score.
Next, ACTAGAGA: 0.118 E-score; GACCGCTA: 0.0642 E-score.
On to CGCAAATA, for which the binding signal worked out at 0.178 E-score.
Regarding ACCGCTCG, the binding signal was -0.0635 E-score.
For the sequence ATTCGCGG, the binding signal is -0.0504 E-score.
For the sequence TTCAACAA, the binding signal came to 0.0826 E-score.
On to GGGTAGTA, for which the binding signal came out at 0.3 E-score.
In the case of CTAGTTTC, the binding signal is 0.422 E-score.
Regarding GTATTTGA, the binding signal was 0.0326 E-score.
For AAGTATGA, the binding signal was 0.179 E-score.
As for ATCTCTAA, the binding signal is 0.106 E-score.
With CAATGGGC, the binding signal was -0.197 E-score.
Regarding ACTAGTCG, the binding signal was 0.181 E-score.
To CATTCTAC belongs 0.384 E-score; to AGTACTAT, 0.367 E-score.
AAGATGAG: the binding signal was found to be 0.0366 E-score.
To CTGTCCAA belongs -0.154 E-score; to CGAACTAC, 0.373 E-score; to ACTAAGCA, 0.0291 E-score.
To ACTACTAT belongs 0.46 E-score.
On to CCGACTAG, for which the binding signal is 0.0252 E-score.
With ACGGGGAA, the binding signal worked out at 0.0307 E-score.
On to CGTAGGCA, for which the binding signal worked out at -0.0837 E-score.
Take CTCAATAA: the binding signal was found to be 0.215 E-score.
To GAGAATGA belongs 0.00699 E-score; to ACATATAT, 0.4 E-score; to AGTAGTAA, 0.404 E-score.
For the sequence ACGTAGAT, the binding signal was 0.219 E-score.
As for CTAAACGA, the binding signal worked out at -0.0375 E-score.
On to ACTAGAAT, for which the binding signal was found to be 0.349 E-score.
As to ATATCTTC, the binding signal is 0.344 E-score.
With AGGTCCCG, the binding signal stood at -0.133 E-score.
On to AACTGAAC, for which the binding signal turned out to be 0.106 E-score.
As for AATGACAT, the binding signal came to 0.115 E-score.
Regarding AATCTAGG, the binding signal was 0.171 E-score.
Next, ATTAATAA: 0.234 E-score; CATATTTA: 0.282 E-score; TTACTAAA: 0.335 E-score.
As for AATACTGT, the binding signal was 0.083 E-score.
Next, GAAAGCTC: -0.157 E-score; GCTATTAC: 0.285 E-score; CTACATAA: 0.203 E-score.
For the sequence GAATTATC, the binding signal is 0.23 E-score.
Take AAAGTAGC: the binding signal is 0.261 E-score.
Turning to GATTATAC, the binding signal stood at 0.238 E-score.
Regarding AGATATAA, the binding signal was determined as 0.282 E-score.
With CTTCGAAC, the binding signal was -0.152 E-score.
To CGGAATTC belongs 0.0787 E-score.
For the sequence AGAGAAAG, the binding signal is 0.159 E-score.
Regarding ACTAATTA, the binding signal amounted to 0.444 E-score.
In the case of ATCTATCA, the binding signal came out at 0.451 E-score.
In the case of AAATAATA, the binding signal is 0.317 E-score.
Consider GCGCCGGA, for which the binding signal was found to be -0.0972 E-score.
Regarding AATCCGAA, the binding signal is 0.0539 E-score.
Consider GACTAGTC, for which the binding signal is 0.0585 E-score.
To ACCATAAC belongs 0.0976 E-score; to ATGCTCCG, -0.113 E-score; to GAGATGAA, -0.0161 E-score.
As for GTAGAAAC, the binding signal stood at 0.435 E-score.
As to CAGCTACA, the binding signal was 0.0422 E-score.
In the case of ATTCAGTC, the binding signal amounted to 0.00215 E-score.
Consider AAAACTCC, for which the binding signal is 0.137 E-score.
To AATAGTAA belongs 0.338 E-score; to CTGGTATA, 0.205 E-score.
To GATAGACC belongs 0.022 E-score.
To CCAGGTAG belongs 0.0315 E-score; to ACTACTTC, 0.226 E-score.
Take CATCATTC: the binding signal was 0.0109 E-score.
On to GATTTATA, for which the binding signal is 0.304 E-score.
As to CGTAGTAG, the binding signal is 0.223 E-score.
To CCGGACAA belongs -0.145 E-score; to TAAATCAA, 0.178 E-score; to GGGAGCAC, -0.183 E-score.
In the case of ACATCATG, the binding signal was found to be -0.155 E-score.
In the case of AACTAAAT, the binding signal came to 0.379 E-score.
As to AAAGGGTT, the binding signal came to -0.0515 E-score.
In the case of CATACTAC, the binding signal was found to be 0.284 E-score.
For ATATTAAA, the binding signal was 0.385 E-score.
For AACCAATT, the binding signal amounted to 0.204 E-score.
To AGCAATGA belongs -0.189 E-score; to AAGACGGC, -0.186 E-score; to ATGACCTG, -0.0486 E-score.
Regarding GAACTAGA, the binding signal stood at 0.335 E-score.
With AGTGGAAT, the binding signal is -0.0459 E-score.
Turning to CGTTTCTA, the binding signal is 0.369 E-score.
With CGTATATA, the binding signal is 0.258 E-score.
Turning to TATGACAA, the binding signal came out at -0.00238 E-score.
To AAAATTAT belongs 0.239 E-score.
Turning to ACTATAGA, the binding signal is 0.241 E-score.
Consider CTGACGAA, for which the binding signal is -0.0673 E-score.
As for GGTAGATA, the binding signal was determined as 0.432 E-score.
Next, ACTAAGGA: 0.268 E-score.
Turning to AACATCTT, the binding signal amounted to 0.0861 E-score.
Turning to AAGTACAC, the binding signal came to 0.275 E-score.
Regarding AATAATAT, the binding signal worked out at 0.321 E-score.
Next, CAGTTATG: 0.0833 E-score; AAGATAAA: 0.314 E-score.
As to GCTCGGTA, the binding signal was 0.0228 E-score.
Regarding ATGTACAT, the binding signal came out at 0.377 E-score.
Regarding AAGCTGTC, the binding signal came to 0.0421 E-score.
Next, ACCTGGCA: -0.0345 E-score; GACTACAC: -0.000838 E-score.
Take TAGAATCA: the binding signal is 0.222 E-score.
For CGTAGTTA, the binding signal worked out at 0.199 E-score.
AGAGGTAA: the binding signal is 0.149 E-score.
Take ATCTACCA: the binding signal came out at 0.469 E-score.
To CTATAAGA belongs 0.156 E-score; to CTGATATA, 0.258 E-score; to CATACATA, 0.234 E-score.
On to CAATGTAC, for which the binding signal was determined as 0.204 E-score.
As for ATTTTACG, the binding signal was 0.268 E-score.
Next, AACTATTA: 0.444 E-score; AATTATAC: 0.348 E-score; GAAAGAAC: 0.0785 E-score.
Turning to ACAGATAC, the binding signal was 0.252 E-score.
Take TCACTAGA: the binding signal was 0.155 E-score.
With GATATAAC, the binding signal amounted to 0.297 E-score.
In the case of CGTCATAC, the binding signal was 0.0184 E-score.
For CTAAGTTA, the binding signal is 0.291 E-score.
Regarding GTATTTTA, the binding signal amounted to 0.376 E-score.
With GAGAACTA, the binding signal came out at 0.242 E-score.
Regarding AGCTTTCG, the binding signal was -0.16 E-score.
As to AGTTAGAT, the binding signal is 0.196 E-score.
On to AGCGGCAC, for which the binding signal is -0.177 E-score.
To GAATGGTA belongs 0.39 E-score; to CGCCTACG, -0.0439 E-score.
In the case of AGGAGGGA, the binding signal was -0.173 E-score.
For AAGTAAGG, the binding signal was determined as 0.0741 E-score.
To CATTCATA belongs 0.181 E-score; to AGCTACCA, 0.35 E-score.
AATAGTTA: the binding signal was 0.32 E-score.
Regarding CGCTAGAC, the binding signal was 0.00486 E-score.
Turning to ATGTAAAT, the binding signal came out at 0.373 E-score.
For the sequence CTCTTAGA, the binding signal was -0.0403 E-score.
As to GGCAAGTA, the binding signal is 0.0714 E-score.
For the sequence ACAACTTG, the binding signal was 0.173 E-score.
To ATAGAATC belongs 0.274 E-score; to TATAAATA, 0.381 E-score; to ACTCTACA, 0.108 E-score.
Consider ACGTTTCC, for which the binding signal stood at -0.131 E-score.
Next, ACCGCAAG: -0.109 E-score; TCATAGGA: 0.154 E-score; TCCTACCA: 0.273 E-score.
For AAATGTAT, the binding signal was 0.27 E-score.
CTGTATAA: the binding signal was 0.215 E-score.
In the case of GGTAGGAA, the binding signal turned out to be 0.247 E-score.
Take GTTGGCTA: the binding signal came out at 0.0528 E-score.
Take GTAAATAC: the binding signal was 0.336 E-score.
To CATGAATG belongs -0.00652 E-score.
To GAATAAAA belongs 0.119 E-score; to GGTACAAA, 0.216 E-score; to TTACTGAA, 0.144 E-score.
CATACTAG: the binding signal came out at 0.285 E-score.
To ATTATATA belongs 0.446 E-score; to CATATATC, 0.279 E-score.
ATGATAGG: the binding signal is 0.0735 E-score.
